Measured values reported in PubChem BioAssay (EPA / NIEHS).
Inconclusive results are not listed. Calls of active or inactive are those of the source. How the source made its calls, unless noted: active means hit-call score of the fitted dose curve at least 0.9, where 1 is the maximum; inconclusive means response in the unintended direction; inactive means score below 0.9.

Test: APR_HepG2_CellCycleArrest_1hr: Apredica 1-hour HepG2 Assay for Cell Cycle Arrest (AID 2282666; active means hit-call score of the fitted dose curve at least 0.9, where 1 is the maximum; inactive means score below 0.9)
Conditions: high-content imaging, actives raise or lower the signal
In short: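 Cell cycle arrest scored from nuclear DNA content (Hoechst 33342) using high-content imaging of fixed HepG2 cells after 1 h treatment across 0.39–200 uM, in duplicate. Gain or loss fitted relative to 0.5% DMSO.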
In the case of `CS/C(C)=N/OC(=O)N(C)SN(C)C(=O)O/N=C(\C)SC`, the outcome was “inactive”.
In the case of `CCOP(=S)(OCC)SCn1c(=O)oc2cc(Cl)ccc21`, the outcome was “inactive”.
With `CON(C)C(=O)Nc1ccc(Cl)c(Cl)c1` the outcome was “inactive”.
For `CCCCNC(=O)n1c(NC(=O)OC)nc2ccccc21`, the outcome was “inactive”.
In the case of `CCON=C(CC)C1=C(O)CC(c2c(C)cc(C)cc2C)CC1=O` (centres undefined), the outcome was “inactive”.
For `COc1cnc(OC)n2nc(NS(=O)(=O)c3c(OCC(F)F)cccc3C(F)(F)F)nc12`, the outcome was “inactive”.

Test: ACEA_ER_80hr: ACEA Biosciences xCELLigence Real-Time Cell Analysis on Estrogen Receptor Agonism for Proliferation (AID 2282667)
Conditions: T47D proliferation, impedance (xCELLigence), 80 h
In short: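 Real-time impedance growth kinetics of human T-47D breast cells read 80 h after dosing, gain-of-signal fitted relative to DMSO. Compounds: 1:4 serial series, top final concentration 100 uM, n = 2.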
In the case of `COP(N)(=O)SC` (centres undefined), the outcome was “inactive”.
In the case of `CC1COC(Cn2cncn2)(c2ccc(Oc3ccc(Cl)cc3)cc2Cl)O1` (centres undefined), the outcome was “inactive”.
For `CCNc1nc(Cl)nc(NC(C)C)n1`, the outcome was “inactive”.
With `CCCC1COC(Cn2cncn2)(c2ccc(Cl)cc2Cl)O1` (centres undefined) the outcome was “inactive”.
With `CCCN(CCC)c1c([N+](=O)[O-])cc(S(N)(=O)=O)cc1[N+](=O)[O-]` the outcome was “inactive”.
In the case of `COP(=S)(OC)Oc1nc(Cl)c(Cl)cc1Cl`, the outcome was “inactive”.
With `Cc1ccc(-c2c(Cl)nc(C#N)n2S(=O)(=O)N(C)C)cc1` the AC50 was 10500 nM (active).
In the case of `O=C(O)COc1nc(Cl)c(Cl)cc1Cl`, the outcome was “inactive”.
In the case of `Fc1ccc(Oc2ccnc3cc(Cl)cc(Cl)c23)cc1`, the outcome was “inactive”.
For `CC(C)C1(C)N=C(c2nc3ccccc3cc2C(=O)O)NC1=O` (centres undefined), the outcome was “inactive”.
With `OC(c1ccc(Cl)cc1)(c1cncnc1)c1ccccc1Cl` (centres undefined) the outcome was “inactive”.
In the case of `C=CC1(C)OC(=O)N(c2cc(Cl)cc(Cl)c2)C1=O` (centres undefined), the outcome was “inactive”.
For `Oc1ccccc1-c1ccccc1`, the outcome was “inactive”.
For `COC(=O)c1ccccc1C(=O)OC`, the outcome was “inactive”.
In the case of `CCc1nn(C)c(C(=O)NCc2ccc(C(C)(C)C)cc2)c1Cl`, the AC50 was 18.3 nM (active).
In the case of `C=CCC1=C(C)[C@@H](OC(=O)[C@@H]2[C@@H](C=C(C)C)C2(C)C)CC1=O`, the outcome was “inactive”.
For `C#CCOS(=O)OC1CCCCC1Oc1ccc(C(C)(C)C)cc1` (centres undefined), the AC50 was 355 nM (active).
For `CS/C(C)=N/OC(=O)N(C)SN(C)C(=O)O/N=C(\C)SC`, the AC50 was 164 nM (active).
In the case of `CCOP(=S)(OCC)SCn1c(=O)oc2cc(Cl)ccc21`, the outcome was “inactive”.
With `CON(C)C(=O)Nc1ccc(Cl)c(Cl)c1` the outcome was “inactive”.
For `CCCCNC(=O)n1c(NC(=O)OC)nc2ccccc21`, the outcome was “inactive”.
With `CCON=C(CC)C1=C(O)CC(c2c(C)cc(C)cc2C)CC1=O` (centres undefined) the outcome was “inactive”.
With `COc1cnc(OC)n2nc(NS(=O)(=O)c3c(OCC(F)F)cccc3C(F)(F)F)nc12` the outcome was “inactive”.
